Holding throughout (test): DAPPL (digital affinity profiling via proximity ligation, sequencing); 10 mM Tris-HCl pH 7.5, 50 mM NaCl, 1 mM DTT, 4% glycerol, room temperature, 30 min; GST-TFs on glutathione beads, 16-mer random dsDNA library, 0.1% formaldehyde crosslink after washing; high values mean tight binding
Experiment [1] concerns the target T1, FLI1 (Homo sapiens, UniProt Q01543 1-452).
T1 sequence: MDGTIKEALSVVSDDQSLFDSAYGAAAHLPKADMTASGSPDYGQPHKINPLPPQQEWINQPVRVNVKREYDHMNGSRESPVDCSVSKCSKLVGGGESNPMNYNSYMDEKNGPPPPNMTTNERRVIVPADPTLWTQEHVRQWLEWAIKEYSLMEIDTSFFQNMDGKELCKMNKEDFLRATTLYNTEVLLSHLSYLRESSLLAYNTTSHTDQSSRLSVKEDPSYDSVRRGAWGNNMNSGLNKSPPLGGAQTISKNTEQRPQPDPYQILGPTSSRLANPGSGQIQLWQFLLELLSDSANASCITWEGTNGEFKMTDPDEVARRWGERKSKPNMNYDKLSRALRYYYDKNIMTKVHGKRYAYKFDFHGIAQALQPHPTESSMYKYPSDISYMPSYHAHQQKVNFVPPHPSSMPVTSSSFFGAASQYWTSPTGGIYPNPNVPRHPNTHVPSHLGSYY
The following applies: protein: recombinant; tags: N-terminal GST; dsDNA, one strand shown. In short, it runs like this:
(§1)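 A tag-only sample was pooled with DNA-barcoded human transcription factors that had been expressed in yeast as GST fusions and captured on glutathione beads. The pools were incubated for 30 min at room temperature with 200 nmole of a random double-stranded 16-mer DNA library in Tris/NaCl/DTT/glycerol buffer, then washed, crosslinked with 0.1% formaldehyde, proximity-ligated (BsaI/T4 ligase, 1 h, 37 °C), PCR-amplified and sequenced on an Illumina NextSeq500. Binding signal is each hexamer's read frequency for a factor divided by its frequency for the tag-only sample.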

For experiment [2], the target named is T2, ELK1 (Homo sapiens, UniProt P19419 1-428).
T2 sequence: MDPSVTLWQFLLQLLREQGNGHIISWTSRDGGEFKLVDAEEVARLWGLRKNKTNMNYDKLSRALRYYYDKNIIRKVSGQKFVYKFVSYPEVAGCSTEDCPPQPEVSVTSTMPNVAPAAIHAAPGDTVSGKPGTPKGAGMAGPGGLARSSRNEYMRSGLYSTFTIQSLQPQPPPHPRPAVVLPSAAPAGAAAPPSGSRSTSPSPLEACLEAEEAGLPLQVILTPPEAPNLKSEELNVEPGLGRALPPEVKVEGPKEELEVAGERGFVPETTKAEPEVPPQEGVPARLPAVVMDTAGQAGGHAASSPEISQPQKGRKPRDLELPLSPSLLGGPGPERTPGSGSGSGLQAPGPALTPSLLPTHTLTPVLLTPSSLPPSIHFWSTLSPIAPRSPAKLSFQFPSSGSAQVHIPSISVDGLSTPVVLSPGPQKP
To be noted: protein: recombinant; tags: N-terminal GST; dsDNA, one strand shown. In short, it runs like this:
as §1

For experiment [3], the target named is T3, GABPA (Homo sapiens, UniProt Q06546 1-454).
T3 sequence: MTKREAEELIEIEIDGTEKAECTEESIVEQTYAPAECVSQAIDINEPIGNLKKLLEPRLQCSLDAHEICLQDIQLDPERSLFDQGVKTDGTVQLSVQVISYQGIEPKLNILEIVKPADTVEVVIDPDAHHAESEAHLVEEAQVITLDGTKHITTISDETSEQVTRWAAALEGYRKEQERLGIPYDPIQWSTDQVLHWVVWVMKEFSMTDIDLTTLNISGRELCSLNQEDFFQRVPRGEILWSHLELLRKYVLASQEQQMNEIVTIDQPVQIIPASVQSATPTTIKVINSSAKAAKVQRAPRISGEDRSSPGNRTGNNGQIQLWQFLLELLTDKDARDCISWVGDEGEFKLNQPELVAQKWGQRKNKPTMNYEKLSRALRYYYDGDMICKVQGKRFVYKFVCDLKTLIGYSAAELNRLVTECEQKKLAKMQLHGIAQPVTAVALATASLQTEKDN
To be noted: protein: recombinant; tags: N-terminal GST; dsDNA, one strand shown. The method in brief:
as §1

In experiment [4] the target is T4, ERG (Homo sapiens, UniProt P11308 1-479).
T4 sequence: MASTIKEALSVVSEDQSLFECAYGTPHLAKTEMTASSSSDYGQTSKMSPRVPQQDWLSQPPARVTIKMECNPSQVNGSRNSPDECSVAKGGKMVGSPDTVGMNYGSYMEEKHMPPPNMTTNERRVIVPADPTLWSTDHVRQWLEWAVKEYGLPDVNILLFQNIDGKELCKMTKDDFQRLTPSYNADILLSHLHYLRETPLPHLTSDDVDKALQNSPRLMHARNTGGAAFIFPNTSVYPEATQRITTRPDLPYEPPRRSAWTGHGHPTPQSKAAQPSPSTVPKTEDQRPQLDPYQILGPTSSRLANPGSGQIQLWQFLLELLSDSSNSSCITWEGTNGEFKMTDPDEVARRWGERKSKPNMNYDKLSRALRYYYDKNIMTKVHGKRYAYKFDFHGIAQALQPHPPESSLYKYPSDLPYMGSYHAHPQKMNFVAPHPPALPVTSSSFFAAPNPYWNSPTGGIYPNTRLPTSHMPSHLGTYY
The following applies: protein: recombinant; tags: N-terminal GST; dsDNA, one strand shown. The method in brief: as §1

Experiment [5] deals with ELF1 (Homo sapiens, UniProt P32519 1-619). The following applies: protein: recombinant; tags: N-terminal GST; dsDNA, one strand shown. In short, it runs like this:
as §1

Experiment [6] deals with T5, EHF (Homo sapiens, UniProt Q9NZC4 1-300).
T5 sequence: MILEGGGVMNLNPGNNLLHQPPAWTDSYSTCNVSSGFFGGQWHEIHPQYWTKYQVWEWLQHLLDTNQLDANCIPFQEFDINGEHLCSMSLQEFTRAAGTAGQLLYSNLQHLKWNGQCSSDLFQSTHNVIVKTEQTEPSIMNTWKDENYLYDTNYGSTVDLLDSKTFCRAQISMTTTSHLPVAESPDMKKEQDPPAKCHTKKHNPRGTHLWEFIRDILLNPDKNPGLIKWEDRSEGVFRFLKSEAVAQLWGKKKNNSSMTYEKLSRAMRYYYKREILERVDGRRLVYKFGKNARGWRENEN
To be noted: protein: recombinant; tags: N-terminal GST; dsDNA, one strand shown. The method in brief:
as §1

The target in experiment [7] is SPI1 (Homo sapiens, UniProt P17947 1-270). To be noted: protein: recombinant; tags: N-terminal GST; dsDNA, one strand shown. The method in brief:
as §1

Experiment [8] deals with SPIB (Homo sapiens, UniProt Q01892 1-262). The following applies: protein: recombinant; tags: N-terminal GST; dsDNA, one strand shown. In short, it runs like this: as §1
For experiment [9], the target named is T6, ELK3 (Homo sapiens, UniProt P41970 1-407).
T6 sequence: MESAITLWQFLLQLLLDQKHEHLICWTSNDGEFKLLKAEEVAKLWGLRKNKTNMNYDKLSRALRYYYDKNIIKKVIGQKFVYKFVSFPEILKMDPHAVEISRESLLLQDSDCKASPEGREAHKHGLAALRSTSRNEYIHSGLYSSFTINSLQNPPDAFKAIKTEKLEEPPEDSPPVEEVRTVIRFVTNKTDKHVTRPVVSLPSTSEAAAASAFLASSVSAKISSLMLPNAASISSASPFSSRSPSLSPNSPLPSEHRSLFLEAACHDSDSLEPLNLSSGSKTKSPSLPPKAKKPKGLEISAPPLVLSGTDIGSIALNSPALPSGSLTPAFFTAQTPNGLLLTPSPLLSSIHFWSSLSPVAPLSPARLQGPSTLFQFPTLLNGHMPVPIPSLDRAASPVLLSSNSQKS
The following applies: protein: recombinant; tags: N-terminal GST; dsDNA, one strand shown. In short, it runs like this:
as §1

For experiment [10], the target named is T7, FEV (Homo sapiens, UniProt Q99581 1-238).
T7 sequence: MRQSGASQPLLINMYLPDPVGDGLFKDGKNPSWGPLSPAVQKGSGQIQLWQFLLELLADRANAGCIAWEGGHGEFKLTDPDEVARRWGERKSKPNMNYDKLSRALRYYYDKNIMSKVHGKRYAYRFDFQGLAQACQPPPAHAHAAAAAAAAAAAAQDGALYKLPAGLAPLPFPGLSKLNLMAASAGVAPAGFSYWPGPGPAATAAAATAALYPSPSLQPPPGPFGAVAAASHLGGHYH
To be noted: protein: recombinant; tags: N-terminal GST; dsDNA, one strand shown. The method in brief:
as §1

Experiment [11] has as its target ETV5 (Homo sapiens, UniProt P41161 1-510). The following applies: protein: recombinant; tags: N-terminal GST; dsDNA, one strand shown. In short, it runs like this: as §1
Experiment [12] deals with HSF1 (Homo sapiens, UniProt Q00613 1-529). To be noted: protein: recombinant; tags: N-terminal GST; chain copies: 3; dsDNA, one strand shown. The method in brief: as §1
Experiment [13] addresses T8, SPIC (Homo sapiens, UniProt Q8N5J4 1-248).
T8 sequence: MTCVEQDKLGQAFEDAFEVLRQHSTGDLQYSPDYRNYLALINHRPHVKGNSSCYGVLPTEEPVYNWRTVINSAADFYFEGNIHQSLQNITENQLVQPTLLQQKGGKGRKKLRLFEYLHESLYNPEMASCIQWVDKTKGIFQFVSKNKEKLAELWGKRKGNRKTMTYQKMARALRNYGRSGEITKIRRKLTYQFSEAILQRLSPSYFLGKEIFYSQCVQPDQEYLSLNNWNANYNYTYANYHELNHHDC
The following applies: protein: recombinant; tags: N-terminal GST; dsDNA, one strand shown. The method in brief:
as §1

Experiment [14] has as its target ELF4 (Homo sapiens, UniProt Q99607 1-663). To be noted: protein: recombinant; tags: N-terminal GST; dsDNA, one strand shown. The method in brief: as §1
Experiment [15] addresses T9, ELK4 (Homo sapiens, UniProt P28324-2 1-405).
T9 sequence: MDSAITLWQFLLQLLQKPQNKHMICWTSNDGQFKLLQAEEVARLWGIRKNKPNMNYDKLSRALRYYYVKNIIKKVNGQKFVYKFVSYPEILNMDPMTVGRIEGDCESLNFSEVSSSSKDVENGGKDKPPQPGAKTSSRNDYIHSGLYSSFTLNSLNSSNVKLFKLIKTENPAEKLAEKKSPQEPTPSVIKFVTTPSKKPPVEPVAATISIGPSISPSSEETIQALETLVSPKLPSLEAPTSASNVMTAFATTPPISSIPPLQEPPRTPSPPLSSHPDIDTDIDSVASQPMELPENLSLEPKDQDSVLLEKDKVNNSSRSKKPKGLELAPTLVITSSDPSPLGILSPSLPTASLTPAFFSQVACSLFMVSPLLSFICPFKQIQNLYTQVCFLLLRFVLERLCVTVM
To be noted: protein: recombinant; tags: N-terminal GST; dsDNA, one strand shown. In short, it runs like this:
as §1

Experiment [16] concerns the target T10, ETV2 (Homo sapiens, UniProt O00321 1-342).
T10 sequence: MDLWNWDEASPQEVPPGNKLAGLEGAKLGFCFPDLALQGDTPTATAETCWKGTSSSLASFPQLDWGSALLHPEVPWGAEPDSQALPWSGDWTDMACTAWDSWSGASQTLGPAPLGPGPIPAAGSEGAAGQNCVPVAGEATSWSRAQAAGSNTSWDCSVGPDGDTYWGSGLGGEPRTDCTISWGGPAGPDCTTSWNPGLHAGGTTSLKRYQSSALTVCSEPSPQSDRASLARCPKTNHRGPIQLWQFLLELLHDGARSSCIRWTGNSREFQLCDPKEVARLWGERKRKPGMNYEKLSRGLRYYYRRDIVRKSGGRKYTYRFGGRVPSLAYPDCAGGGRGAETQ
To be noted: protein: recombinant; tags: N-terminal GST; dsDNA, one strand shown. In short, it runs like this:
as §1

Experiment [17] deals with T11, ELF3 (Homo sapiens, UniProt P78545 1-371).
T11 sequence: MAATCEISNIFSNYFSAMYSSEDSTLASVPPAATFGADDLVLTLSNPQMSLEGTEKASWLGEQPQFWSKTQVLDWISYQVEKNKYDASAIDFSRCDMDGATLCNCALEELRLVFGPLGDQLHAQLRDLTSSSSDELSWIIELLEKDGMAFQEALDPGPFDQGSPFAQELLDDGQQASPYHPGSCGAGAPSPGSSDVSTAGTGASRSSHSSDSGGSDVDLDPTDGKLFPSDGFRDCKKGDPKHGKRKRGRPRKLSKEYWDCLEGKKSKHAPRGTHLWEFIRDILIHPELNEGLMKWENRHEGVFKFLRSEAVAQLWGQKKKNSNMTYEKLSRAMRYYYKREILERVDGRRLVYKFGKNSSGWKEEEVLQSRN
To be noted: protein: recombinant; tags: N-terminal GST; dsDNA, one strand shown. In short, it runs like this: as §1

In experiment [18] the target is CRX (Homo sapiens, UniProt O43186 1-299). The following applies: protein: recombinant; tags: N-terminal GST; dsDNA, one strand shown. The method in brief:
as §1

Experiment [19] deals with ETV1 (Homo sapiens, UniProt P50549 1-477). To be noted: protein: recombinant; tags: N-terminal GST; dsDNA, one strand shown. The method in brief:
as §1

Chain of ETV1 (P50549 whole entry): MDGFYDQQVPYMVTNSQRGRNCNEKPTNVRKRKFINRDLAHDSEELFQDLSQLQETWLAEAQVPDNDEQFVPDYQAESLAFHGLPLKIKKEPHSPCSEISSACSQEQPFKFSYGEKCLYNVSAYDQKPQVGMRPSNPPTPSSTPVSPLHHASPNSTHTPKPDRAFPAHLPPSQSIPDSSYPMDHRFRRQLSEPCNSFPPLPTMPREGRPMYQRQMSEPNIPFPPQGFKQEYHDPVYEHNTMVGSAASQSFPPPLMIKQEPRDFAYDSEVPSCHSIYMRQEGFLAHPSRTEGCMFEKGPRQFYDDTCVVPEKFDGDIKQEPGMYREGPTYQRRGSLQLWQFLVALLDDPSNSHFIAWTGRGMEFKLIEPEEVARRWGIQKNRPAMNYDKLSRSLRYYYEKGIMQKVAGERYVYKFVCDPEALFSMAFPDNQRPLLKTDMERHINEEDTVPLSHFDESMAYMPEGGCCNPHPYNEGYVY
Chain of ELF4 (Q99607 whole entry): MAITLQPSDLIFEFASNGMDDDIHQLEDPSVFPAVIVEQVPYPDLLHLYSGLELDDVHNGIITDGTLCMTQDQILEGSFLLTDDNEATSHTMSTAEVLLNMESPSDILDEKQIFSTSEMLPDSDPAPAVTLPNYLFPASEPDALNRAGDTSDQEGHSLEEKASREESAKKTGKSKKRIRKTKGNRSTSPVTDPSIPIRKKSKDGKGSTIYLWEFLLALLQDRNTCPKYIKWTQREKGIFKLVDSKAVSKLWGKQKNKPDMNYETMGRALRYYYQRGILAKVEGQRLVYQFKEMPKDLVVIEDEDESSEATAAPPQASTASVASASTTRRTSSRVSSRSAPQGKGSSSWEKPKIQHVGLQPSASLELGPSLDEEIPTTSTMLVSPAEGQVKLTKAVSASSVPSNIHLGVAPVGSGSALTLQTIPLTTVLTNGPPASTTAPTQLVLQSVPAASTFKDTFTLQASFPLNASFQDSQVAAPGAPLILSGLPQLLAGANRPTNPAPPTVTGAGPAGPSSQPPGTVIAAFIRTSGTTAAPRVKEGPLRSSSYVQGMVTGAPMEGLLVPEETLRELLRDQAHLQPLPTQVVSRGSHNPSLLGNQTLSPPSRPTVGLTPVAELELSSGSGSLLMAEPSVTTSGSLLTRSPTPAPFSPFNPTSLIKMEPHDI
Chain of CRX (O43186 whole entry): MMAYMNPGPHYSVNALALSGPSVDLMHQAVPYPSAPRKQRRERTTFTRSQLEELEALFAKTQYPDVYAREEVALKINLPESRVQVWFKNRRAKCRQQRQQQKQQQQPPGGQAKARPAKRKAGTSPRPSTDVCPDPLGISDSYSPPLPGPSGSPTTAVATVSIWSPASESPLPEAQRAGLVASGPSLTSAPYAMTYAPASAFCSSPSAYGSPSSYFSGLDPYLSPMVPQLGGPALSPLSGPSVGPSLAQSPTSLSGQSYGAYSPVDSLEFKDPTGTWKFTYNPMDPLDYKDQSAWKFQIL
Chain of HSF1 (Q00613 whole entry): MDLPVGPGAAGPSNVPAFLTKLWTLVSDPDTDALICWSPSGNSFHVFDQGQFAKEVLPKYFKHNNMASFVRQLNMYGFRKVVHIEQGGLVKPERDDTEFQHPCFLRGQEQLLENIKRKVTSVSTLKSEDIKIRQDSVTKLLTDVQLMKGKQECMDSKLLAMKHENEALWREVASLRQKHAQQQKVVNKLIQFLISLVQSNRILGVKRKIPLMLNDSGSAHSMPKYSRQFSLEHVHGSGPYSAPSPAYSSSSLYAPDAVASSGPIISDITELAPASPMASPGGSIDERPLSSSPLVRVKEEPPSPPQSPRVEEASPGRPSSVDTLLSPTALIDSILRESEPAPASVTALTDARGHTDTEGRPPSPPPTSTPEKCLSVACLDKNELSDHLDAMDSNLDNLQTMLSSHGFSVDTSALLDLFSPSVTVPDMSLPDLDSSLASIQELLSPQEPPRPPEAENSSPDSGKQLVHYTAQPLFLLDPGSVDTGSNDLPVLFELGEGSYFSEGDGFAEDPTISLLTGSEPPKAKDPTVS
Chain of SPIB (Q01892 whole entry): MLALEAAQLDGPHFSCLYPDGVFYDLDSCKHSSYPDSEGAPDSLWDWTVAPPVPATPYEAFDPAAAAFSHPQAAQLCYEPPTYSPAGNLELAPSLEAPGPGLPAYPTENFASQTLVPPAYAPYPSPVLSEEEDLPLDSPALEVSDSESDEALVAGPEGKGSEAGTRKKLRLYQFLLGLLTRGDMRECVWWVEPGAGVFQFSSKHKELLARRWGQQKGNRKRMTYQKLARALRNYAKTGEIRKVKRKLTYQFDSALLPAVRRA
Chain of ELF1 (P32519 whole entry): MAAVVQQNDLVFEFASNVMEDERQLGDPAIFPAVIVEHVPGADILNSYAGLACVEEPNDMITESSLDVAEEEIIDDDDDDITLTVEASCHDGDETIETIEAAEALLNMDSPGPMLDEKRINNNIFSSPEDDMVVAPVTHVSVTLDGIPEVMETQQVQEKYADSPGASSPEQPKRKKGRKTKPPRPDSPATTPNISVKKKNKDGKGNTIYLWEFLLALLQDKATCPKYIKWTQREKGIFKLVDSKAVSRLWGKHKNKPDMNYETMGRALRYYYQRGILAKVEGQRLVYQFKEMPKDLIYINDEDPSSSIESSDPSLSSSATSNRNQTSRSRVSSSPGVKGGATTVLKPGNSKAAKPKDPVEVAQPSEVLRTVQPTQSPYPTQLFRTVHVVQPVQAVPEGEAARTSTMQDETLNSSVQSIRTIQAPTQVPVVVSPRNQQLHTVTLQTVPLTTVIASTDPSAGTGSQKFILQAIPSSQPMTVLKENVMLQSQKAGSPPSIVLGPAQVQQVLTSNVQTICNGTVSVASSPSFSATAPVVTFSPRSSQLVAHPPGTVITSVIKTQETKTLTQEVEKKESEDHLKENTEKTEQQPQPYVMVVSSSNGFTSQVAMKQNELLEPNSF
Chain of ETV5 (P41161 whole entry): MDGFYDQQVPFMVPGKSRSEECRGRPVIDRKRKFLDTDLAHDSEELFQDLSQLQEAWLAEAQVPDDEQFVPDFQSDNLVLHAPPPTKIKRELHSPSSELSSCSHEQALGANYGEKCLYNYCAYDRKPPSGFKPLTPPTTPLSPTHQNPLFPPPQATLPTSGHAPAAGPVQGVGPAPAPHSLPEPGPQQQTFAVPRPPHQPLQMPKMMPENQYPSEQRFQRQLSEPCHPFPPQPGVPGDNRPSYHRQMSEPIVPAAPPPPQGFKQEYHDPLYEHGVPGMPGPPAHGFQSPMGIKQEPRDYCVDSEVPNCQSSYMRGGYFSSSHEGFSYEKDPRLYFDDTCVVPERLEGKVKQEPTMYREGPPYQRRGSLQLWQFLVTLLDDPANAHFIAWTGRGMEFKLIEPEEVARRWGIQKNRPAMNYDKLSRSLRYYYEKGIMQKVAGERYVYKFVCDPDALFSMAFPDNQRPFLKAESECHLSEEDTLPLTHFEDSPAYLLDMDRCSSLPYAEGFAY

With TTTAAT, the binding signal in experiment [1] is 1.4 fold enrichment (6-mer frequency, TF over GST control); in [2], 1.28 fold enrichment (6-mer frequency, TF over GST control); in experiment [3], 1.29 fold enrichment (6-mer frequency, TF over GST control); in experiment [4], 1.27 fold enrichment (6-mer frequency, TF over GST control); in experiment [5], 1.29 fold enrichment (6-mer frequency, TF over GST control); in experiment [6] it was 1.35 fold enrichment (6-mer frequency, TF over GST control). The binding signal in experiment [7] was 1.23 fold enrichment (6-mer frequency, TF over GST control); in experiment [8] it was 1.35 fold enrichment (6-mer frequency, TF over GST control); in experiment [9] it was 1.36 fold enrichment (6-mer frequency, TF over GST control); in experiment [10], 1.26 fold enrichment (6-mer frequency, TF over GST control); in [11] it was 1.32 fold enrichment (6-mer frequency, TF over GST control); in [12], 2.06 fold enrichment (6-mer frequency, TF over GST control). The binding signal in experiment [13] was 1.25 fold enrichment (6-mer frequency, TF over GST control); in experiment [14] it was 1.32 fold enrichment (6-mer frequency, TF over GST control); in experiment [15], 1.35 fold enrichment (6-mer frequency, TF over GST control); in [16] it was 1.06 fold enrichment (6-mer frequency, TF over GST control); in experiment [17] it was 1.3 fold enrichment (6-mer frequency, TF over GST control); in experiment [18], 3.28 fold enrichment (6-mer frequency, TF over GST control). Further, the binding signal in [19] was 1.34 fold enrichment (6-mer frequency, TF over GST control).

These data come from PMC7862700, “An all-to-all approach to the identification of sequence-specific readers for epigenetic DNA modifications on cytosine”.
